Only some compounds are listed: those with a hit (about 7.3% of all), similar ones and a draw of the others.
FMDV antiviral: foot and mouth disease virus antiviral activity | FMDV antiviral cell-based qHTS | AID 1159524 | 410,000 compounds, 1.2% hits | Potency, µM (doses to about 57.9 µM), for inactives: at the highest dose activity change, negative = inhibition, hits mostly inhibitors; calls by dose curve; tested in HEK293T cells; further: read-out not given here; potency means the concentration at half of the fitted maximal effect; nearly all actives have a fitted effect of over 45% in size
HCV inh: HCV inhibition | 340,000 compounds, 3.4% hits | Potency, µM (series often up to 41.8 µM), without a hit: top-dose activity change, negative = inhibition, hits mostly inhibitors | AID 651820 | Huh7.5.1 HCVcc-Cre infection, luciferase reporter, 44 h; further: potency means the concentration at half of the fitted maximal effect
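Luciferase read-out (15 sec integration) after a 15 min room-temperature substrate step quantifies HCVcc-Cre infection. Cells, 1,000 per well, had compound added 4 h post-plating, then virus at ~0.5 moi, and were cultured 44 h.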
HCMV antiviral: inhibitors of human cytomegalovirus; HFF cells, HCMV-luciferase reporter, 72 h; active compounds read low; 410,000 compounds, 4.5% hits; activity change, negative = inhibition, % at 57.5 µM; in the data active means activity change below about -60%; inconclusive means no clear call, values can overlap the other calls; inactive means above about -39%
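Inhibition of viral replication was scored as loss of reporter luminescence in HFFs infected with HCMV-luciferase (MOI 1 PFU/cell) for 72 h; compounds tested at 2 doses, normalized to buffer and Salinomycin controls.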
AmpC inh no detg: inhibitors of E. coli AmpC beta-lactamase without detergent; P00811; AmpC nitrocefin hydrolysis, absorbance 480 nm, 0.0001% Triton; Potency, µM (doses to about 57.1 µM), for the others: at the highest dose activity change, negative = inhibition, usual class: inhibitors; 330,000 compounds, 0.52% hits;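 further: potency means the concentration at half of the fitted maximal effect; plate controls were no compound for no effect and no enzyme for full effect; nearly all actives have a fitted effect of over 20% in size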
Target sequence (P00811 whole entry, looked up): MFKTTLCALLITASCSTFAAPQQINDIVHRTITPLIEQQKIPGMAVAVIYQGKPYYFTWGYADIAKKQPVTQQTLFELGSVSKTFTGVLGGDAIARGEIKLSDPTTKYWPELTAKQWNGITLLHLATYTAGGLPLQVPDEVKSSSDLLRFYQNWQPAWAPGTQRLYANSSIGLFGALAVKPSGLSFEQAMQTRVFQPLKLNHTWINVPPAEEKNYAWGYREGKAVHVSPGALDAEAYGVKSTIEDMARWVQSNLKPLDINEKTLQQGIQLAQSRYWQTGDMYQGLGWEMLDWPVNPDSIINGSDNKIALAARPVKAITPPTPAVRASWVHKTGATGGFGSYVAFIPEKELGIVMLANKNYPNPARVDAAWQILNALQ
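20 mM phosphate pH 7.0 + 0.01% (detergent screen) or 0.0001% Triton X-100; 5.3 nM AmpC reagent; cpd preinc 15 min RT; nitrocefin (800 uM stock) to start; A480 q20 s × 4 min; Activity was normalised to no-enzyme and no-compound control wells.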
AmpC inh detg: blocks E. coli AmpC beta-lactamase in detergent assay; P00811; AmpC hydrolysis of nitrocefin, absorbance 480 nm, 0.01% Triton; Potency, µM (titrated, usually from 114 µM), without a hit: at the top dose activity change, negative = inhibition, usual class: inhibitors; 370,000 compounds, 0.041% hits; AID 485294;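 further: potency means the concentration at half of the fitted maximal effect; 0% = no-compound wells and -100% = no-enzyme wells; nearly all actives have a fitted effect of over 25% in size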
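AmpC (5.3 nM in the dispensed reagent) in 20 mM phosphate pH 7.0 with 0.01% (detergent screen) or 0.0001% Triton X-100 was preincubated with compounds for 15 min at room temperature. Nitrocefin was then added from an 800 uM solution, and hydrolysis was followed at 480 nm.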
An asterisk follows results filed as active; i = inactive; ? = inconclusive; nt = no result shown; [ ] = another dose, or the depositor's remark. Unless noted, the call rests on the fitted dose curve; in most records, active means well fitted curve in the direction sought with a large enough effect; inconclusive means small, poorly fitted or top-dose-only effect, or another doubt; inactive means no such curve, though single readings can be large; an effect the other way counts as inactive or inconclusive. Unless noted, on the % scale 0 is the no-effect control and ±100 the full control effect.

SMILES	FMDV antiviral	HCV inh	HCMV antiviral	AmpC inh no detg	AmpC inh detg
CCN(CC)CC(O)Cn1c2ccccc2c2ccccc21 (centres undefined)	-26%	?	?	-14%	-2%
COc1ccc(C(=O)Nc2nnc(Cc3ccc(OC)c(OC)c3)s2)c(OC)c1	-5%	11µM*	26	89%	-4%
O=[N+]([O-])c1nn(-c2ccccc2)n(O)c1=NCCc1ccccc1	9%	11µM*	-37	-5%	-5%
CCc1ccc(-n2c(=O)c3c4c(sc3n(Cc3ccc(F)cc3)c2=O)CCCC4)cc1	-14%	nt	14	nt	4%
O=C(c1ccccc1)C(CN1CCCCC1)c1ccccc1 (centres undefined)	28µM*	?	-68*	nt	nt
O=[N+]([O-])c1nn(-c2ccccc2)n(O)c1=NC1CCN(Cc2ccccc2)CC1	-18%	2µM*	?	-13%	3%
COc1cccc(NC(=O)c2oc3ccccc3c2NC(=O)c2ccc(C(F)(F)F)cc2)c1	3%	nt	5	nt	10%
CCOc1ccccc1C(=O)NC(C(=O)OCn1nnc2ccccc2c1=O)C(C)C (centres undefined)	-13%	nt	-15	nt	nt
O=C(CNc1ccccc1)N/N=C/c1c(O)ccc2ccccc12	8%	10µM*	-89*	-47%	1%
O=C(O)c1ccc(/C=C/C(=O)c2ccc3c(c2)OCCCO3)cc1	10µM*	1%	i	-21%	1%
COc1cccc(C(=O)Nc2cccc(NC(=O)c3ccccc3Cl)c2)c1	-9%	-18%	-97*	-47%	-5%
COc1ccc(CCNC(=O)/C=C/c2ccc(OC)c(S(=O)(=O)N3CCOCC3)c2)cc1	3%	-19%	?	57%	0%
O=C(Nc1ccccc1)C1CCCN(C(=O)c2ccc(Cl)cc2)C1 (centres undefined)	?	-9%	-65*	1%	-4%
O=S(=O)(NCc1ccncc1)c1ccc(S(=O)(=O)NCC2CCCO2)cc1 (centres undefined)	nt	13µM*	-39	-17%	?
CCn1c(SCC(=O)N/N=C/c2cc(OC)c(OC)c(OC)c2)nc2ccccc21	25µM*	?	-18	-3%	1%
Cc1cc(C(=O)c2ccccc2)c(NC(=O)CN2CCOCC2)s1	-9%	-3%	-6	-1%	?
CCN(CC)C(=O)c1ccc(CS(=O)(=O)Cc2ccccc2)cc1	-20%	0%	5	-6%	?
CCN(C(=O)c1ccc(C(=O)N(CC)c2ccccc2C)cc1)c1ccccc1C	-1%	nt	-4	nt	15%
CCc1ccc(/C=C/c2c([N+](=O)[O-])c(=O)n(C)c(=O)n2C)cc1	16µM*	?	-98*	-3%	4%
COc1ccc(OC)c2sc(NC(=O)C(C)C)nc12	-9%	7.9µM*	-6	-145%	0%
Cc1ccc(/C=C/c2nc3ccccc3n2S(=O)(=O)c2cccc(Cl)c2)cc1	-96%	nt	-82*	nt	1%
O=C1NC(Cc2ccccc2)c2nc3ccc(F)cc3c(=O)n2-c2ncccc21 (centres undefined)	-18%	nt	-25	nt	nt
O=C(Nc1nc2ccccc2[nH]1)c1ccc(Cl)c(S(=O)(=O)N2CCCC2)c1	?	22µM*	nt	-46%	-11%
COc1ccc(OC)c(S(=O)(=O)CC(=O)c2cc3ccc(OC)cc3oc2=O)c1	6%	1%	nt	-47%	-4%
COc1ccc(NC(=O)C2CC(=O)N(CCc3ccc(Cl)cc3)C2)cc1 (centres undefined)	-3%	-17%	-86*	46%	-8%
SMILES	FMDV antiviral	HCV inh	HCMV antiviral	AmpC inh no detg	AmpC inh detg
CCc1ccc(-c2nc(CSCC(=O)N3CCN(c4ccccn4)CC3)c(C)o2)cc1	20µM*	16µM*	-18	178%	-14%
COc1cccc2cc(C(C)=O)c(=O)oc12	-6%	20%	37	-11%	?
O=Nc1ccc(O)c2ncccc12	?	?	-98*	-3%	-3%
COc1cccc2c1Oc1nc(-c3ccccc3)nc(SCC(=O)N3CCCCC3)c1C2	?	nt	30	nt	3%
CC(C)(C)c1ccccc1NC(=S)NCc1ccccc1	-1%	-15%	-72*	-18%	?
O=C1CN(C(=O)COC(=O)c2ccccc2O)c2ccccc2N1	5%	3%	-39	-10%	-3%
C=C1C(=O)O[C@H]2[C@H]1[C@@H](O)CC(=C)[C@@H]1CC(=O)[C@@H](C)[C@H]21	22µM*	?	nt	-17%	?
Cn1c(=O)[nH]c(=O)c2c1nc(N1CCCC1)n2CCCSc1nc2ccccc2o1	?	-23%	-17	1%	-5%
CCOC(=O)c1cnc(-n2nc(C)cc2C)nc1NC(C)c1ccccc1 (centres undefined)	0%	?	-97*	-26%	2%
Cn1ccsc1=NC(=O)c1ccc(S(=O)(=O)C(F)F)cc1	23%	12%	9	-16%	-7%
O=S(c1ccccc1O)S(=O)c1ccccc1O (centres undefined)	2%	10µM*	-26	nt	nt
O=C1CCCC2=C1C(c1ccsc1)CC(=O)N2c1ccccc1F (centres undefined)	-6%	-1%	-21	4%	5%
O=c1onc(-c2ccccc2Cl)n1-c1ccccc1Cl	-8%	-28%	-36	nt	nt
CSC(=NC#N)N1CCN(c2cccc(Cl)c2)CC1	-20%	9%	-67*	11%	1%
COc1ccc(-c2cccc([C@H]3[C@@H]4C=CC[C@@H](C)[C@@H]4C(=O)N3Cc3ccccc3)c2)cc1	?	?	-22	-4%	nt
Cc1cccc(C2CC3(CC(C)(C)NC(=S)N3)Oc3cc(O)ccc32)c1 (centres undefined)	-12%	10µM*	14	-40%	-2%
CCOC(=O)Cc1ccc(Nc2nc(NC)nc3ccsc23)cc1	?	nt	-16	nt	nt
COc1ccccc1CC(=O)Nc1ccc2nc(Nc3cccc(C(F)(F)F)c3)cc(C)c2c1	?	nt	-67*	nt	18%
O=C(CCc1nnc2n(Cc3ccc(Cl)cc3)c(=O)c3ccccc3n12)NCCN1CCCC1	5%	3.5µM*	-14	117%	0%
COc1ccc(N(CC(=O)N/N=C/c2ccccc2F)S(=O)(=O)c2ccccc2)cc1	1%	?	-77*	-43%	-5%
N=c1c(S(=O)(=O)c2ccc(Cl)cc2)cc2c(=O)n3ccccc3nc2n1CCN1CCOCC1	-11%	13µM*	-25	84%	?
CC(C)COC(=O)c1ccccc1C(=O)OCC(C)C	0%	-16%	0	2%	-4%
C=CCOc1ccc(CNc2ccc3[nH]c(=O)[nH]c3c2)cc1OC	-4%	-14%	11	-31%	-13%
C[N+]1(Cc2ccccc2)CCC(C(=O)OCC2CCCC2)CC1 (centres undefined)	-9%	nt	nt	nt	nt

Source: PubChem
